This is a sample that favours compounds with a hit; in the whole collection about 3% have one here.
PPC-1+TRAIL kill – PPC-1 cancer cell killing with TRAIL present. PPC-1 cells + TRAIL, ATPLite viability luminescence. AID 1443. cell killing (% activity), % at 4 µM or 5 µM. 220,000 compounds, 0.41% hits;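 active means cell killing above 50% in the first pass at 4 µM, then a duplicate retest at 5 µM averaging 50% or more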;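 further: plate controls were cells with TRAIL plus DMSO for no effect and medium-only wells lacking cells for full effect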
C8 TRAIL sens – sensitizes caspase-8 expressing cells to TRAIL; NB7+C8 cells + TRAIL, ATPlite viability luminescence; inhibition (viability loss, TRAIL sensitization), % at 10 µM; 360,000 compounds, 1% hits; AID 624354;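 active means compounds causing at least 50% loss of cell viability in the single-dose screen, relative to plate controls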
SENP8 block-1 – blocks human SENP8 cleavage of Nedd8 substrate; Q96LD8; recombinant SENP8, Nedd8 substrate fluorescence; inhibition, % at 20 µM; 360,000 compounds, 0.64% hits; AID 602440; in the data active means inhibition mostly above about 40%, no sharp cut-off; inactive means mostly below about 27%
SENP7 inh – SENP7 protease inhibition. inhibition, % at 5 µM. 330,000 compounds, 1.5% hits. Q9BQF6. recombinant SENP7, Z-RLRGG-aminoluciferin luminescence, 40 min;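 active means inhibition above about 50% at the single test dose, limit read from the data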;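 further: plate controls were DMSO with enzyme for no effect and no enzyme buffer wells for full effect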
SENP8 block-2 – inhibitors of human SENP8 protease. purified SENP8, Z-RLRGG-aminoluciferin cleavage, luminescence. inhibition, % at 10 µM. 330,000 compounds, 1.2% hits. AID 2540; in the data active means inhibition above about 50%
SENP6 inh – blocks the human protease SENP6; Q9GZR1; AID 2599; Recombinant SENP6 catalytic domain, aminoluciferin luminescence; inhibition, % at 10 µM; 330,000 compounds, 1.8% hits;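 active means inhibition above about 50% at the single tested dose, limit read from the data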;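 further: plate controls were DMSO wells with enzyme for no effect and DMSO wells lacking enzyme for full effect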
Target sequence (Q9GZR1 628-1112 limits assumed): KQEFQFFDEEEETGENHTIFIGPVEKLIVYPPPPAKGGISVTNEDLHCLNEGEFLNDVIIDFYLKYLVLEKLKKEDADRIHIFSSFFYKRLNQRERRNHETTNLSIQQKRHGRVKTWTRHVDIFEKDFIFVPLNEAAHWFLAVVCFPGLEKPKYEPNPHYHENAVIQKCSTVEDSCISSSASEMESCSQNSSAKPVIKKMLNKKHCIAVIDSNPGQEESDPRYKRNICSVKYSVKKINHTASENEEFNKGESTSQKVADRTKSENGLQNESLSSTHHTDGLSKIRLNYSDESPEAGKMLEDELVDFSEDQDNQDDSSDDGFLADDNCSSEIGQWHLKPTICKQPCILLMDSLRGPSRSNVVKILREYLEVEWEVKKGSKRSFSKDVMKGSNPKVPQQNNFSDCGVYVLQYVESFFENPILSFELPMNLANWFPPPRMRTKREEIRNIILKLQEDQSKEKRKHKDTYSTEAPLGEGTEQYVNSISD
SENP8 confirm – human SENP8 inhibition, confirmed; 6,200 compounds, 40% hits; Recombinant SENP8, Z-RLRGG-aminoluciferin luminescence, 60 min; inhibition, % at 12.5 µM; shares compounds with SENP7 inh;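 active means mean inhibition across replicates above about 50%, limit read from the data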
SENP6 confirm – human SENP6 inhibition, confirmed | shares compounds with SENP7 inh | recombinant SENP6, Z-RLRGG-aminoluciferin luminescence | inhibition, % at 12.5 µM | 6,200 compounds, 58% hits
SENP7 conf – confirmation of human SENP7 protease inhibitors; shares compounds with SENP7 inh; recombinant SENP7, Z-RLRGG-aminoluciferin luminescence, 40 min; inhibition, % at 12.5 µM; 6,200 compounds, 69% hits; AID 488917
Casp3 SENP sel – inhibits human caspase-3 in SENP selectivity test | shares compounds with SENP7 inh | purified caspase-3, Z-DEVD-aminoluciferin luminescence, 60 min | inhibition, % at 12.5 µM | 6,200 compounds, 60% hits | AID 488918;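 active means mean inhibition above about 50%, limit read from the data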;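 further: plate controls were enzyme with DMSO for no effect and wells without caspase-3 for full effect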
Luc interf – interferes with luciferase luminescence in SENP counter-screen | shares compounds with SENP7 inh | Pre-incubated SENP8/Z-RLRGG-aminoluciferin, luciferase luminescence interference | inhibition, % at 12.5 µM | 6,200 compounds, 39% hits | AID 488919;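 active means mean inhibition above about 50% when retested at one dose, limit read from the data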;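 further: plate controls were DMSO wells with completed reaction for no effect and substrate without enzyme for full effect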
Starred values were filed as active, the others as inactive; i = inactive; · = not tested or not shown.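 How the source made its calls, unless noted: active means mean inhibition above about 50% in the one-dose retest (limit read from the data); inactive means the rest.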

SMILES	PPC-1+TRAIL kill	C8 TRAIL sens	SENP8 block-1	SENP7 inh	SENP8 block-2	SENP6 inh	SENP8 confirm	SENP6 confirm	SENP7 conf	Casp3 SENP sel	Luc interf
CCOc1cccc(C=NNc2ccc(S(=O)(=O)Nc3ccccc3C(=O)O)cc2[N+](=O)[O-])c1O	·	-9	19	-5	-9	12	·	·	·	·	·
CCc1ccc(NC(=O)Nc2cccs2)cc1	1	54*	9	47	57*	78*	2	56*	89*	53*	8
CCc1ccc(C(C#N)=CC=Cc2ccccc2)cc1	·	12	-480	·	·	·	·	·	·	·	·
COc1cccc(-c2noc(-c3cccs3)n2)c1	26	21	1	94*	88*	92*	41	95*	102*	88*	85*
CN(C)c1cc(N/N=C/c2ccccc2C(F)(F)F)nc(N(C)C)n1	·	5	-30	46	26	55*	5	46	22	0	-2
COc1ccc(-c2ccc3ccccc3n2)cc1	43	58*	-417	99*	93*	94*	92*	97*	101*	95*	74*
Cc1ccc(C(=O)N(CC(C)C)c2c(N)n(Cc3ccccc3)c(=O)[nH]c2=O)o1	·	15	-25	5	-14	-18	·	·	·	·	·
COc1ccc(-c2cc3ccc(OC)cc3cn2)cc1	·	77*	-474	84*	46	68*	5	17	59*	41	-4
COc1ccc(-n2c(=S)[nH]c3cc(C(=O)Nc4ccc(F)cc4)ccc3c2=O)c(OC)c1	·	6	3	-2	-3	-11	·	·	·	·	·
C(=C\n1nnc2ccccc21)/c1ccccn1	·	-3	14	79*	74*	76*	81*	80*	96*	89*	74*
COc1cccc(-c2cn3nc(C)c(C)nc3n2)c1	18	13	i	-3	60*	83*	90*	93*	101*	97*	61*
COc1ccccc1C(=O)N/C(=C\c1cn(S(=O)(=O)N(C)C)c2ccccc12)C(=O)N1CCN(C)CC1	·	-15	-38	·	·	·	·	·	·	·	·
Cn1cccc1/C=C1\CCc2ccccc2C1=O	8	61*	-12	43	95*	100*	98*	98*	102*	97*	96*
Cc1cccn2cc(-c3ccc(F)cc3)nc12	4	19	-113	91*	78*	93*	12	87*	99*	90*	82*
CC(=O)CSc1ccc(-c2nc3ccccc3[nH]2)cn1	·	75*	-138	73*	48	78*	70*	67*	88*	86*	72*
O=C(NNC(=O)C1C2C=CC(C2)C1C(=O)O)c1ccccc1O (stereo unspecified)	·	5	-146	1	3	-11	·	·	·	·	·
c1cncc(-c2nc(-c3ccc4c(c3)OCCO4)cs2)c1	·	38	-97	83*	80*	79*	3	81*	97*	72*	80*
CSc1nc(N(C)CCO)c2sc3nc(-c4ccco4)c4c(c3c2n1)CCC4	6	-2	-7	12	10	4	·	·	·	·	·
Fc1ccc(-c2csc(NC3=NCCC3)n2)cc1	23	-7	14	-4	-12	-1	·	·	·	·	·
CCN(CC)c1ccc(NC(=O)c2ccc3c(c2)OCO3)cc1	·	23	5	7	6	5	·	·	·	·	·
Cc1cc(C)c2c(N)c3ccccc3nc2n1	48	12	-280	0	2	8	·	·	·	·	·
O=C(N/N=C/c1cccc(Oc2ccccc2)c1)c1cccc(O)c1	·	26	5	38	37	60*	48	43	62*	28	22

Compound activity from PubChem BioAssay.
